# Columns and labels:
# [1] = molecular target: T1, Ephrin type-B receptor 1 (Homo sapiens) (UniProt P54762); conditions: at 10 µM
# T1 sequence (whole entry): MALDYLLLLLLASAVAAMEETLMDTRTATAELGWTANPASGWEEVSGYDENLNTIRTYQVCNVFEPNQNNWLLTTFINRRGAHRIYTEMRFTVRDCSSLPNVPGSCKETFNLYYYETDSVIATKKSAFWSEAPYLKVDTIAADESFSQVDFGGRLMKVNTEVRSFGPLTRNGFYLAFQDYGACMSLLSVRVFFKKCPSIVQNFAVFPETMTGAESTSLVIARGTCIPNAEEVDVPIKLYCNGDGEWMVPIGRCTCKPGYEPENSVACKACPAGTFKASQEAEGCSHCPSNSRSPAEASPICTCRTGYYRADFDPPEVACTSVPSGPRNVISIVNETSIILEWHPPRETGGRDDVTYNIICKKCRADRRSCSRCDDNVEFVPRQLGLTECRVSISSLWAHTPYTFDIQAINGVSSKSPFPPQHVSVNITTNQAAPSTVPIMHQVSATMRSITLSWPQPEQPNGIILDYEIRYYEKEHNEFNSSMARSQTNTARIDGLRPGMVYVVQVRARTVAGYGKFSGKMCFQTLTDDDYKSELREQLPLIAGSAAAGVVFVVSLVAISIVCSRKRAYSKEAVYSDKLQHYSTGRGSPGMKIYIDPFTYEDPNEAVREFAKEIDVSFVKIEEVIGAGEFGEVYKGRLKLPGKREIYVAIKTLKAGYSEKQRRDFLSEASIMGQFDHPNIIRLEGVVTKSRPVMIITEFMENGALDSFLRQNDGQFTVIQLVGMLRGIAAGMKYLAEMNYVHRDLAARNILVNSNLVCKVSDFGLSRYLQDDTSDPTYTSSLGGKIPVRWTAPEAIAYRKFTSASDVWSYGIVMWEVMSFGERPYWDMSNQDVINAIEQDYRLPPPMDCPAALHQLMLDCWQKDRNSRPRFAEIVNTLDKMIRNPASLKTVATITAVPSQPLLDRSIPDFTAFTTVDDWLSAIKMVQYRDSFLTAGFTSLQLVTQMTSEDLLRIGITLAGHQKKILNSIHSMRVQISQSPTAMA
# [2] = molecular target: T2, Ephrin type-B receptor 2 (Homo sapiens) (UniProt P29323); conditions: at 1 µM
# T2 sequence (whole entry): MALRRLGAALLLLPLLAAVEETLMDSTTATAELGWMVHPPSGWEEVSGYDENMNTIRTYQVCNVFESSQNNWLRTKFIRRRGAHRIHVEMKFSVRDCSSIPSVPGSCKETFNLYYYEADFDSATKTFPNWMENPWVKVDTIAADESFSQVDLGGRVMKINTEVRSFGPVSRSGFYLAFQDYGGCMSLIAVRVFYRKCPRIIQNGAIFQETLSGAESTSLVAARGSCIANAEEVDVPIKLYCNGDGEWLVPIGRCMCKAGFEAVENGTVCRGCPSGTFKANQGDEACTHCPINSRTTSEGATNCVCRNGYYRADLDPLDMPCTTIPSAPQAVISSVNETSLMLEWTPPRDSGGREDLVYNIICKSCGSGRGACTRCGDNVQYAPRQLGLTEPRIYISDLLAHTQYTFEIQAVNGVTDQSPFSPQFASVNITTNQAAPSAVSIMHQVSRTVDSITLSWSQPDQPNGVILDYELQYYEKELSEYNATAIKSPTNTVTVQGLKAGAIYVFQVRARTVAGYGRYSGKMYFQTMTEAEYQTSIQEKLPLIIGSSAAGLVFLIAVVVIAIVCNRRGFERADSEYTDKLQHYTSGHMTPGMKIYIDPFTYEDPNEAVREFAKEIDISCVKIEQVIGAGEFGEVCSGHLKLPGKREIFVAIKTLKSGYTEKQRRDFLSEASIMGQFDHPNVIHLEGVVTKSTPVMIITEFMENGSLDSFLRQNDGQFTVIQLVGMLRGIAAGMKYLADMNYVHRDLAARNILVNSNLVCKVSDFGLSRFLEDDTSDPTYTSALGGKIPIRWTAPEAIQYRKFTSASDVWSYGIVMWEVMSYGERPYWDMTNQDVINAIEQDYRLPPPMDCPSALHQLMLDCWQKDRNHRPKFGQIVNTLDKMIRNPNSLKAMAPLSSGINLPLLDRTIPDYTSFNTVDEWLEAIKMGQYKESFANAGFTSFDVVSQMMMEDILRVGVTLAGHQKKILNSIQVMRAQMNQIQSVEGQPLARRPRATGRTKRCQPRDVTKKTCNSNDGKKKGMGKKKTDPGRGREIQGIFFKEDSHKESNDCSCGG
# [3] = molecular target: T2, Ephrin type-B receptor 2 (Homo sapiens); conditions: at 10 µM
# [4] = molecular target: T3, Ephrin type-B receptor 3 (Homo sapiens) (UniProt P54753); conditions: at 1 µM
# T3 sequence (whole entry): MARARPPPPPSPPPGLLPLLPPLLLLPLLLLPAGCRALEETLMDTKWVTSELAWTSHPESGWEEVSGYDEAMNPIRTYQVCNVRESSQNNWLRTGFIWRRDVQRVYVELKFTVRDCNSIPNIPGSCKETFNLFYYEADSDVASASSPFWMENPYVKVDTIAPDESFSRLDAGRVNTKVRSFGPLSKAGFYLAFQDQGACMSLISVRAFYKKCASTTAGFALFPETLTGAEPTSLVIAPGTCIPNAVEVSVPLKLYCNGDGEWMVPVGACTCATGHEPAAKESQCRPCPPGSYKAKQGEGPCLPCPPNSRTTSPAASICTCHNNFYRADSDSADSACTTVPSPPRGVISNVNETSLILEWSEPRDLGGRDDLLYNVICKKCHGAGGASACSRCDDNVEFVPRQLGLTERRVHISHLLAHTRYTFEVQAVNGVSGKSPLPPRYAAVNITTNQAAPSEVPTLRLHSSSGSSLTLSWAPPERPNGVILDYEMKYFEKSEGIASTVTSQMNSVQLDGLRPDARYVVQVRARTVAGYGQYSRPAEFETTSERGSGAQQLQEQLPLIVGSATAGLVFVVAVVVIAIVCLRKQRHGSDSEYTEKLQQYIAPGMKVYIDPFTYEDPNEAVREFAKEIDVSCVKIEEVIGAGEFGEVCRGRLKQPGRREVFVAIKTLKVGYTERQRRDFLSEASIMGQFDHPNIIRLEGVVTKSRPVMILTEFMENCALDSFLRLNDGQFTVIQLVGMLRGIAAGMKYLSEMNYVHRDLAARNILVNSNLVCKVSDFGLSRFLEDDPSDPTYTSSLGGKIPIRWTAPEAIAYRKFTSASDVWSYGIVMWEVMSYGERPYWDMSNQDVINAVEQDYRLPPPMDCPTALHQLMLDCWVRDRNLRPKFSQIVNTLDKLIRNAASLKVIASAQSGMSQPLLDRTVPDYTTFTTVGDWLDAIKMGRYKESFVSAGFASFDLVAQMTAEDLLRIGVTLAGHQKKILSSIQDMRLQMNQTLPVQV
# [5] = molecular target: T3, Ephrin type-B receptor 3 (Homo sapiens); conditions: at 10 µM
# [6] = molecular target: T4, Ephrin type-B receptor 4 (Homo sapiens) (UniProt P54760); conditions: at 1 µM
# T4 sequence (whole entry): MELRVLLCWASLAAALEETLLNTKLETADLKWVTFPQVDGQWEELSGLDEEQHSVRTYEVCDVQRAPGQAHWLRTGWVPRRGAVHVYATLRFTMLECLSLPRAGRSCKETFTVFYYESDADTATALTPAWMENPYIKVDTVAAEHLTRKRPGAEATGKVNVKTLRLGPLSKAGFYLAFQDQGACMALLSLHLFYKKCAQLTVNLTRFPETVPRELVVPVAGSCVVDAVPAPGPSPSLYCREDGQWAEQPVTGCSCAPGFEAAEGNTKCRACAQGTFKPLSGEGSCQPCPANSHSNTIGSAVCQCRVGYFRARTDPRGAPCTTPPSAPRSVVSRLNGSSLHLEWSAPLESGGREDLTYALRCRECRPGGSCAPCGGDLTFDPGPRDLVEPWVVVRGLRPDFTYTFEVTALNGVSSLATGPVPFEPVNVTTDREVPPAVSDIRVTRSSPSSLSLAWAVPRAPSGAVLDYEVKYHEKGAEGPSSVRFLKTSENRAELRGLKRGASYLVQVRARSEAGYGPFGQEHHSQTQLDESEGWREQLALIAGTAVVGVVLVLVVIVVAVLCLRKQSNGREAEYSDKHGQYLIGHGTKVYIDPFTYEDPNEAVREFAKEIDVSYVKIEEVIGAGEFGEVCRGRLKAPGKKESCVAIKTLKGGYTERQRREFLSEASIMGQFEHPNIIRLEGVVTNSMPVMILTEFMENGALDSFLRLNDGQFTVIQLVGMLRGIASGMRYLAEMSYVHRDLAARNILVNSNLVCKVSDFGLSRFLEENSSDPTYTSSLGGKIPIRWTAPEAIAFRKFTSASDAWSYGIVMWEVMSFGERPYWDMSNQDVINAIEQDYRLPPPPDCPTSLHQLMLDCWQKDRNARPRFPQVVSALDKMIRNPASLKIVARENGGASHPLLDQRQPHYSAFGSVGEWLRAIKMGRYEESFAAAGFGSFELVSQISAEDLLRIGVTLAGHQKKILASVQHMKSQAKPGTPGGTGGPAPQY
# [7] = molecular target: T4, Ephrin type-B receptor 4 (Homo sapiens); conditions: at 10 µM
# [8] = molecular target: Receptor tyrosine-protein kinase erbB-4 (Homo sapiens) (UniProt Q15303); conditions: at 1 µM
# [9] = molecular target: Receptor tyrosine-protein kinase erbB-4 (Homo sapiens) (UniProt Q15303); conditions: at 10 µM
# [10] = molecular target: Focal adhesion kinase 1 (Homo sapiens) (UniProt Q05397); conditions: at 1 µM
# Focal adhesion kinase 1 (Homo sapiens), sequence (Q05397 2-1052 limits assumed): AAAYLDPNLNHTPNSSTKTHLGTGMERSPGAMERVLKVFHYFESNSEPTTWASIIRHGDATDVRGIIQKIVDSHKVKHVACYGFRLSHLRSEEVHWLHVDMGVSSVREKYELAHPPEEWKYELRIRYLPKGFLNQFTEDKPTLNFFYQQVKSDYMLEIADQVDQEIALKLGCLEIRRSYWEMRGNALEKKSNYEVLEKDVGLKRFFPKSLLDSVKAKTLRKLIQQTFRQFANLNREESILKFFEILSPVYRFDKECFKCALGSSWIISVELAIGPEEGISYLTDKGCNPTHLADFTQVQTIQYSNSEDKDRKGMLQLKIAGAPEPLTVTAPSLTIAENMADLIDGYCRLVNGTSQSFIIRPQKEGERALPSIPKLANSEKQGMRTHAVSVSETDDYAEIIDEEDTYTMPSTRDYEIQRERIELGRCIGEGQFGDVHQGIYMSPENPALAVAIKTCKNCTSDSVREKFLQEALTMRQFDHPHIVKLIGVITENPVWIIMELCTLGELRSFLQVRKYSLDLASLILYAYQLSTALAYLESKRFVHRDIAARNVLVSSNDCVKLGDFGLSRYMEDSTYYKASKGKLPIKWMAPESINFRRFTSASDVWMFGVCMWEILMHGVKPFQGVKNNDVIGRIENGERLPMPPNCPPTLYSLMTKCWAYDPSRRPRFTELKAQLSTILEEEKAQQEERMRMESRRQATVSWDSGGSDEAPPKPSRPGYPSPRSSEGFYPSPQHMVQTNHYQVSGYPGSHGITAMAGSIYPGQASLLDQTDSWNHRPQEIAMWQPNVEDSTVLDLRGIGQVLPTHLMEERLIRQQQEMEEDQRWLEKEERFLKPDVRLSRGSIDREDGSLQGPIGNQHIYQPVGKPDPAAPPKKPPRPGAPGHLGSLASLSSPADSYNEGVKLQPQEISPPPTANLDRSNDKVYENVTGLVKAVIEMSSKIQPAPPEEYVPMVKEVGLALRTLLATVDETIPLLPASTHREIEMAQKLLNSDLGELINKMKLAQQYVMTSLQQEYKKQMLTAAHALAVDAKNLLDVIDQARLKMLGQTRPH
# Receptor tyrosine-protein kinase erbB-4 (Homo sapiens), sequence (Q15303 whole entry): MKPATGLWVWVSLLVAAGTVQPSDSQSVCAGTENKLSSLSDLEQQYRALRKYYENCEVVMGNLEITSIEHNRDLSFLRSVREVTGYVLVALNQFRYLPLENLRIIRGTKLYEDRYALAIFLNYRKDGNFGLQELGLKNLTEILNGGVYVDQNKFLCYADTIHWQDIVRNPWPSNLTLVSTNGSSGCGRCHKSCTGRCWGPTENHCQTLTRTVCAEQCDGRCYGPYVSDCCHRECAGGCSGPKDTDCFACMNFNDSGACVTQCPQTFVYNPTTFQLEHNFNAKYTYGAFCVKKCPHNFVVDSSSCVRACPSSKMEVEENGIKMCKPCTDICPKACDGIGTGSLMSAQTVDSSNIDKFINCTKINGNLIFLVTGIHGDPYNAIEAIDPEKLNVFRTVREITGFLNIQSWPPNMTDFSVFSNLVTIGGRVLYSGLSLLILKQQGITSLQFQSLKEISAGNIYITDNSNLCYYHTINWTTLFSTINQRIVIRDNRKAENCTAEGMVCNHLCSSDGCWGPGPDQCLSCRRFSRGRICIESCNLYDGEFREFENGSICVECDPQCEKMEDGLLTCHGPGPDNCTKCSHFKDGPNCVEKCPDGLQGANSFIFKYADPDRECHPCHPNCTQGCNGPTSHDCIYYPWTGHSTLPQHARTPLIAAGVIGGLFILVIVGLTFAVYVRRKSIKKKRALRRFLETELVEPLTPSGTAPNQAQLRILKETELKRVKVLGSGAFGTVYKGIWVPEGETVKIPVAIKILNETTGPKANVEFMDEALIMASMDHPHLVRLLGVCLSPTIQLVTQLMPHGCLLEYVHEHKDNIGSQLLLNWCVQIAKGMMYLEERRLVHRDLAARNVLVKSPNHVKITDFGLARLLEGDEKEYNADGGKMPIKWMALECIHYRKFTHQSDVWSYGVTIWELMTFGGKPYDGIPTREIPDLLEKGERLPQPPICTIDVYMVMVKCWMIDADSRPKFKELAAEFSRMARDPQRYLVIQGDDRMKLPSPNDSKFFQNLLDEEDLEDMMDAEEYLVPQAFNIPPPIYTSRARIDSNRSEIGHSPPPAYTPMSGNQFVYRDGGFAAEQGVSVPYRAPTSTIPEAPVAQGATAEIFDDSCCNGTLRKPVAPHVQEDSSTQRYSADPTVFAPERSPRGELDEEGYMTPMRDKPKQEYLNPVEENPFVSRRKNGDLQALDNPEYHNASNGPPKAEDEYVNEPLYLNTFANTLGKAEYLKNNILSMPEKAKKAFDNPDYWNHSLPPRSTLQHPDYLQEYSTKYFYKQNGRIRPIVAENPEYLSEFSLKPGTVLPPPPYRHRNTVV
compound,measurement,setting,value
O=C(Nc1cccc(Nc2nccc(Nc3cccc(C(F)(F)F)c3)n2)c1)C1CC1,residual activity,[1],7%
same,residual activity,[2],93%
same,residual activity,[3],26%
same,residual activity,[4],106% (inactive)
same,residual activity,[5],113%
same,residual activity,[6],109%
same,residual activity,[7],10%
same,residual activity,[8],98%
same,residual activity,[9],96%
same,residual activity,[10],51%

# — ChEMBL document CHEMBL2218924, “A broad activity screen in support of a chemogenomic map for kinase signalling research and drug discovery” (Biochem J, 2013)
